Experimental data as given in PubChem BioAssay (NCI).
The panel holds about 83,000 compounds, 20% with a hit somewhere; the sample as a whole holds those more often.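 Activity criterion: percent growth below 10, measured after cells in 96-well plates were exposed to a single compound concentration for 48 hours.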 A number with no mark means an inactive call. Calls of active or inactive are those of the source.

Columns and labels:
Experiment in all cases: NCI-60 one-dose screen, 48 h (100 = growth as untreated, 0 = no growth, -100 = all killed)
Conditions in all cases: 10 µM
[1] = tested on: DU-145 prostate
[2] = tested on: K-562 leukemia
[3] = tested on: MALME-3M melanoma
[4] = tested on: MDA-MB-231 breast
[5] = tested on: SF-268 CNS
[6] = tested on: SF-295 CNS
[7] = tested on: SF-539 CNS
[8] = tested on: UACC-257 melanoma
[9] = tested on: M14 melanoma

Compound	growth [1]	growth [2]	growth [3]	growth [4]	growth [5]	growth [6]	growth [7]	growth [8]	growth [9]
OCCNc1oc(-c2ccccc2)nc1[P+](c1ccccc1)(c1ccccc1)c1ccccc1	16.6%	11.2%	-26.1% (active)	-5.38% (active)	5.6% (active)	20.7%	16.7%	-9.09% (active)	11%
CC(=O)Nc1ccc(-c2cn(-c3cccc(C(=O)Nc4ccc(Cl)c(C(F)(F)F)c4)c3)nn2)cn1	3.54% (active)	4.92% (active)	-89.6% (active)	-87% (active)	6.74% (active)	-64.2% (active)	-97.4% (active)	-21.8% (active)	-49.1% (active)
N#Cc1ccc(-c2nn(-c3ccc(C(=O)O)cc3)cc2CNc2ccc(Oc3ccccc3)cc2)cc1	65.4%	42.7%	93.9%	72.5%	50.1%	49.3%	38.9%	56.1%	34.9%
Cc1ccc(-c2cc(C(=O)N=Nc3c(O)[nH]c4ccccc34)c3ccccc3n2)cc1	3.29% (active)	13.8%	36.5%	2.78% (active)	36.4%	94.3%	-66.2% (active)	81%	70.5%
COc1cc2c3c(n(CCCn4ccnc4)c(=O)c2cc1OC)-c1nc2c(cc1C3=O)OCO2	13.4%	28.4%	59.9%	84.1%	42.4%	-7.74% (active)	-10.1% (active)	66%	19.9%
O=c1c2ccccc2nc(COc2ccccc2)n1/N=C/c1ccc(F)cc1	91.4%	69.8%	115%	88%	99.7%	89.4%	89.6%	99.8%	98.8%
O=S(=O)(Nc1ncccn1)c1ccc(-n2c(-c3ccccc3)nc(-c3ccccc3)c2-c2ccccc2)cc1	101%	92.6%	111%	87.7%	85%	65.9%	83.4%	118%	102%
Cc1noc2c(Cc3ccc([N+](=O)[O-])cc3)nn(CC(=O)N/N=C/c3ccc(Br)cc3)c(=O)c12	74.9%	88.7%	66%	46.4%	72.1%	89.5%	26.1%	106%	93.4%
Cc1noc2c(Cc3ccccc3)nn(CC(=O)N/N=C/c3ccc(F)cc3)c(=O)c12	65.2%	96.7%	-1.4% (active)	44.3%	62.6%	25.9%	66.9%	67.4%	66.1%
COc1cc(/C=C/C(=O)c2ccc(S(=O)(=O)NCCNc3nc(Nc4ccc(F)cc4)nc(N(C)C)n3)cc2)cc(OC)c1OC	5.6% (active)	4.79% (active)	53.7%	-44.8% (active)	11.1%	13.5%	-94.9% (active)	71.6%	5.45% (active)
COc1ccc(C(=O)CSc2nnc(-c3c[nH]c4ccccc34)n2-c2ccccc2)cc1	68.9%	58.2%	-16.2% (active)	32.5%	41%	36.2%	28.5%	59.5%	75.7%
N#Cc1c(NC(=O)c2ccc(C(F)(F)F)cc2)sc2c1CCC(=O)C2	23.1%	7.26% (active)	-54.2% (active)	-84.4% (active)	-37.6% (active)	-95.3% (active)	-89.2% (active)	-71.1% (active)	-78.5% (active)
O=C(CNc1nc(-c2ccccc2)cs1)Nc1ccc(Br)cc1	-92.3% (active)	6.7% (active)	-82.4% (active)	-92.5% (active)	-12.5% (active)	-97.5% (active)	-98.3% (active)	-73.8% (active)	-86.5% (active)
O=C(NO)c1ccc(CNC(=O)[C@H]2Cc3c([nH]c4ccccc34)[C@H](c3ccccc3)N2)cc1	29.5%	11.6%	15.2%	7.55% (active)	40.3%	17.7%	34%	21.4%	27.5%
COc1ccc(C2NC(=S)NC(C)=C2C(=O)OC(C)C)cc1OC (configuration not stated)	110%	105%	95.7%	105%	107%	97.4%	103%	119%	105%
COc1ccc2[nH]cc(/C=N/Nc3ccc(Br)cn3)c2c1	40.7%	9.92% (active)	63.9%	6.27% (active)	21%	17.4%	18.8%	52.6%	8.66% (active)
CN(C)c1ccc(/C=C/C(=O)c2ccc(NC(=O)CN3C(=O)NC(C)(c4ccccc4)C3=O)cc2)cc1 (configuration not stated)	75.3%	27.9%	80.3%	68.1%	57.9%	54.9%	55.2%	62.9%	51.5%
O=C(NO)c1ccc(Cn2ccc3c(NCc4ccccc4)ncnc32)cc1	10.3%	12.2%	-5.08% (active)	-18% (active)	19%	-68.2% (active)	-71.1% (active)	-20.8% (active)	-9.73% (active)
CC(=O)c1cc(C(=O)N2c3ccccc3Sc3ccccc32)n2ccc(C)cc12	56.6%	18.7%	53.9%	46.4%	49.4%	36.5%	32.7%	31.6%	36.1%
N#Cc1ccc(NC(=O)CSc2ccc(-c3ccc(Br)cc3)nn2)cc1	88.8%	48.7%	68.8%	76.7%	62.6%	58.9%	67.2%	47.3%	63.5%
CC(C)C1=C[C@@]23CC[C@@H]4[C@](C)(CCC[C@]4(C)C(=O)NCc4ccccc4)[C@H]2C[C@@H]1[C@H]1C(=O)OC(=O)[C@H]13	55.3%	21.5%	87%	77.1%	46.6%	17.8%	63.2%	82.1%	54.3%
O=C1N/C(=N\c2nccs2)S/C1=C\c1cccs1	53.2%	20.1%	28.9%	47.6%	44.7%	13.4%	21.8%	49.6%	9.09% (active)
COc1ccc2c(c1)N=C(C(=O)O)/C2=C/c1sc(Nc2ccc(O)cc2)nc1O	94.1%	29.1%	50.7%	63.7%	78.1%	76.5%	52.1%	81.3%	72.3%
COC(=O)C[C@](O)(CCCC(C)(C)O)C(=O)O[C@H]1C(OC)=C[C@@]23CCC(=O)N2CCc2cc4c(cc2[C@@H]13)OCO4	103%	96.7%	81.5%	117%	101%	103%	93.3%	109%	102%
CN1C(=O)N(C)C2SC(N/N=C/c3ccccc3)=NC21 (configuration not stated)	97.1%	19.2%	61.6%	56.5%	82.9%	66.6%	64.5%	90.5%	48.4%
COc1ccc(-c2cc(-c3cc(C(=O)c4ccccc4)n4ccc(C)cc34)nc(N)c2C#N)cc1	77.9%	88.3%	50.8%	34.4%	41.2%	45.2%	7.52% (active)	84.4%	79.8%
CN1CCc2c(sc3ncnc(N/N=C/c4ccc5ccccc5c4)c23)C1	68.8%	13.9%	91.2%	48%	68.9%	53.9%	29.1%	107%	82%
CC(=O)c1ccc(Nc2nc(SCCC(C)C)nc(-c3ccc(F)cc3)c2C#N)cc1	61.1%	63.9%	72.7%	24.8%	52.9%	11.5%	16.3%	106%	84.7%
